D1 ag – activates the human D1 dopamine receptor. hit rate 1% among 360,000. HEK293 T-REx D1 cells, calcium flux, agonist mode. P21728. activation, % at 2 µM; in the data active = activation above about 30%; note: 0% is about no effect
Target sequence (P21728 whole entry, looked up): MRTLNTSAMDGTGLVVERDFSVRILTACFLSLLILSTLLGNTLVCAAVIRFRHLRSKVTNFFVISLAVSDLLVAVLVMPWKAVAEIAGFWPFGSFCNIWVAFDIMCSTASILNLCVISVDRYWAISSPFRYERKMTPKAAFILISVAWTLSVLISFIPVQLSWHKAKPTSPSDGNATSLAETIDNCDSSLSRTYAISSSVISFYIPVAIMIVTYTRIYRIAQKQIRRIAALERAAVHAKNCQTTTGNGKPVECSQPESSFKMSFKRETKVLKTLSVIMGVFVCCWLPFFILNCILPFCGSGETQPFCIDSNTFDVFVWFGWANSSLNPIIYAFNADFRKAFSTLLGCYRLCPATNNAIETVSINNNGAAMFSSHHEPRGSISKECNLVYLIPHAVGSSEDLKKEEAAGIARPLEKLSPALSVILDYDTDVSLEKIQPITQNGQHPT
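Tetracycline-induced HEK293 TREx D1 cells, force-coupled to calcium signalling, were dye-loaded with a no-wash calcium kit. Compound was pin-added after a 10 s baseline. Fluorescence was read kinetically at 1 cycle/s for 180 s, with calcium rises flagged as agonism.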
D1 antag – blocks dopamine activation of the human D1 receptor. HEK293 TREx D1 cells, calcium flux, dopamine EC80; stronger effect = lower value. activity change, negative = inhibition, % at 10 µM. hit rate 3.2% among 360,000. AID 504652; in the data active = activity change below about -30%; note: % is set by controls: 0 for no effect and ±100 for the full control effect
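Cells carrying a force-coupled, tetracycline-inducible human D1 receptor report calcium flux. Each well gets a 10 s baseline, compound with 180 s monitoring, then an EC80 dopamine stimulus with a second 180 s kinetic read.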
ERG-DNA inh – inhibitors of human ERG Ets domain-DNA interaction. hit rate 0.028% among 370,000. AID 624246. P11308. Potency, µM (highest dose often 76.9 µM), inactives show at the highest dose FP activity, negative = inhibition, usual class: inhibitors. fluorescence polarization, His-ERG Ets domain / labelled DNA; active = well fitted inhibition curve with a large enough effect in the polarisation, with a control signal flat; inconclusive = small, poorly fitted or top-dose-only effect, or effect the other way, or a change in a side signal; inactive = no such curve, though single readings can be large or run the other way; the % refers to the polarisation;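 note: polarization taken with two DNA probes labelled with fluorescein and Texas red; potency is the fitted concentration of half-maximal effect; % of control where 0% means no effect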
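His-tagged ERG Ets domain (1 uM in the protein solution; 300mM KCl, 50mM Tris-HCl, 1mM EDTA, 1mM DTT, pH 7.5) received compound, then a probe mix of 5 nM fluorescein-DNA and 100nM Texas-615-DNA. Fluorescence polarization was read for both dyes.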
D1 PAM – human D1 dopamine receptor positive modulation | HEK293 TREx D1 cells, calcium flux, dopamine EC20 potentiation | potentiation, % at 10 µM | hit rate 0.036% among 360,000 | AID 504651; in the data active = potentiation above about 30%; note: 0% is about no effect
DRD3 antagonist – blocks the human D3 dopamine receptor; hit rate 2.5% among 360,000; P35462; D3R cells, DiscoveRx beta-arrestin luminescence, antagonist mode; stronger effect = lower value; max response, negative = inhibition, %; in the data active = max response below about -50%; inconclusive = no clear call, values can overlap the other calls; note: % is set by controls: 0 for no effect and ±100 for the full control effect
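Cells expressing the human receptor were seeded at 1500 cells/well, incubated overnight at 37 degrees C in 5% CO2, then exposed to library compounds with dopamine controls for 90 minutes at 37 degrees C before luminescent detection.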
DRD3 agonist – agonists of human D3 dopamine receptor; P35462; D3R DiscoveRx beta-arrestin cells, luminescence, 90 min; max activation, %; hit rate 0.58% among 410,000; AID 652048; in the data active = max activation above about 30%; note: 0% is about no effect
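Agonist mode: compounds and dopamine controls were applied to plated cells for 90 min at 37 degrees C after an overnight attachment at 1500 cells/well. Luminescent read-out followed 30 - 60 minutes at room temperature with DiscoveRx detection reagent.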
Starred values were filed as active, the others as inactive; ? = inconclusive; nt = no result given; ! = a repeat was not active. Compounds with a hit are over-represented: about 6.1% of the library has one in this group of screens.

SMILES | D1 ag | D1 antag | ERG-DNA inh | D1 PAM | DRD3 antagonist | DRD3 agonist
CCc1ccccc1Nc1cc(C(=O)NCc2ccccn2)c2ccccc2n1 | 2 | -2 | 1% | -1 | 13 | 5
COc1ccc(C(C)=O)cc1CSc1nc(NCCc2ccccc2)c2ccccc2n1 | 6 | 9 | 10% | -4 | nt | 7
C=CCc1ccc(OCC(O)CN2CCC(Cc3ccccc3)CC2)c(OC)c1 (stereo not given) | 14 | -11 | 4% | -8 | -24 | -17
O=C(O)c1ccc(Sc2nnnn2-c2ccccc2)c([N+](=O)[O-])c1 | 1 | 4 | 9% | 1 | -64* | 1
O=C(O)c1ccc(N/N=C/C(Br)=C/c2ccccc2)cc1 | 3 | 7 | 0% | -5 | -15 | -8
COc1cccc(NC(=S)N2CCc3cc(OC)c(OC)cc3C2)c1 | 3 | -9 | -22% | -2 | -23 | 2
NC(=O)Nc1ccc(C(=O)OCC(=O)NCc2ccc3c(c2)OCO3)cc1 | 1 | 26 | 8% | 6 | 18 | 1
CN(C)c1ccc2c(c1)OC(N)=C(C#N)C2c1cccc(F)c1 (stereo not given) | 75* | -20 | 2% | -4 | 20 | 0
Nc1[nH]c(C(=O)c2ccccc2)c(-c2c(F)cccc2F)c1C(=O)c1ccc(Cl)c(Cl)c1 | nt | nt | nt | nt | -22 | -7
CCCCCN(C(=O)COC(=O)c1ccc(C)cc1)c1c(N)n(CCCC)c(=O)[nH]c1=O | 2 | -35* | 5% | -2 | 10 | 3
COC(=O)c1ccc(/C=N/NS(=O)(=O)c2cc(C)ccc2C)cc1 | 2 | 6 | 9% | -10 | -82* | -49
CCc1n[nH]c(=S)n1/N=C/c1cc(OC)cc([N+](=O)[O-])c1O | 0 | -1 | 8% | 3 | -94* | -27
CCc1ccc(NC(=O)CSc2n[nH]c(C)c2[N+](=O)[O-])cc1 | 15 | -48* | nt | -8 | ? | -7
CC1CCN(c2ccc(-c3cccc(NC(=O)C(F)(F)F)c3)nn2)CC1 | 12 | -55* | 3% | -10 | -14 | -7
ClC(Cl)(c1nnnn1-c1ccccc1)c1nnnn1-c1ccccc1 | 4 | 5 | nt | 0 | -72* | -8
O=C1c2ccccc2S(=O)(=O)c2cc(N3CCN(c4ccccc4)CC3)ccc21 | nt | nt | 3% | nt | 78 | 52*
Cc1ccc(C(C)C)c(OCCCn2c(=O)oc3ccccc32)c1 | 33* | 5 | 2% | -2 | nt | 4
CSc1nc(N)nc2c1ncn2CC(=O)NCc1ccc2[nH]ccc2c1 | nt | nt | 3% | nt | 13 | 48*
O=C(Nc1cccc(Br)c1)c1ccc(OC2CSC2)cc1 | 3 | -36* | nt | -4 | nt | nt
COc1ccc(OC)c(NC(=O)Nc2cccc3ccccc23)c1 | 1 | -11 | -1% | -2 | -57* | -16
COc1cc(/C=N/NC(=O)COc2ccc(Cl)cc2)ccc1OS(=O)(=O)c1ccc(C)cc1 | 5 | nt | 4% | -2 | -50* | -8
O=C(O)CC1Oc2ccc(Cl)cc2NC1=O (stereo not given) | 0 | 4 | 11% | -3 | -18 | -1
COc1ccc(NC(=O)c2cc(C3CCCCN3C(=O)OCC(C)C)on2)c(C)c1 (stereo not given) | nt | nt | nt | nt | -16 | 0
O=C1/C(=C\c2ccc(O)cc2)SC(=S)N1Cc1ccccc1 | 27 | 0 | 161% | -6 | -82* | -24
CCOC(=O)c1cc2c(ccn2C)n1CC(=O)N1CCN(c2ccc(F)cc2)CC1 | 0 | 13 | 4% | 6 | 12 | 1
SMILES | D1 ag | D1 antag | ERG-DNA inh | D1 PAM | DRD3 antagonist | DRD3 agonist
CCn1ncc(S(=O)(=O)N2CCN(c3cccc(OC)c3)CC2)c1C | 4 | -35* | 8% | -5 | -26 | -20
COc1ccc(NC(=O)CO/N=C(\C)c2cccs2)cc1 | 10 | 6 | 13% | 5 | 6 | -4
CC(=O)c1c(C)[nH]c(C(=O)Nc2cc(S(=O)(=O)N3CCCCC3)ccc2C)c1C | 4 | -31* | -5% | -10 | 0 | -10
O=C(CSc1nc(-c2ccncc2)nn1CC(=O)N1CCCCC1)NC1CCCC1 | 2 | 5 | 6% | 1 | -21 | -10
Cc1cccc(NC(=O)Nc2cccs2)c1C | 5 | -3 | -1% | -3 | nt | 8
Cc1cc2oc(C(=O)Nc3ccc(S(N)(=O)=O)cc3)cc(=O)c2cc1C | 0 | -58* | 8% | -2 | nt | 7
CCc1ccc(NC(=O)CCCc2nc(-c3ccco3)no2)cc1 | -1 | -2 | 1% | 1 | nt | -4
CCCC(C(=O)NC(C)(C)C)N(Cc1ccccc1)C(=O)c1snc(C(N)=O)c1N (stereo not given) | nt | nt | nt | nt | -7 | -6
C=CCc1ccccc1OCC(O)CN1CCOCC1 (stereo not given) | nt | nt | -3% | nt | 1 | -2
CN(CC1CCN(CCc2cccc(C(F)(F)F)c2)CC1)C(=O)c1ccccc1 | 2 | -7 | 16% | -2 | ? | -28
Cc1ccc(Oc2ccc(/C=N/O)cn2)cc1 | 0 | 6 | -6% | -1 | -5 | 0
O=c1[nH]cc(S(=O)(=O)N2CCN(c3cccc(C(F)(F)F)c3)CC2)c(=O)[nH]1 | 0 | 18 | 4% | -5 | 6 | 7
CN(C)CC(O)COc1cc2ccccc2cc1C(=O)N1CCCCC1 (stereo not given) | 1 | -1 | 3% | -1 | -59* | -4
O=c1oc2ccc(C#CC3(O)CCCCC3)cc2cc1-n1cc(-c2ccccn2)nn1 | nt | nt | -6% | nt | 52 | 13
O=C(c1ccc(CNS(=O)(=O)c2ccccc2)cc1)N1CCN(c2ccccn2)CC1 | 2 | 9 | -2% | 1 | 33 | 1
O=C(COC(=O)Cc1cccc(F)c1)NCCc1ccccc1 | 1 | -68* | 7% | -4 | -14 | 6
O=S(=O)(/C=C/c1ccccc1)N1CCN(c2nc(-c3ccccc3)nc3ccccc23)CC1 | 3 | 2 | -3% | -5 | -2 | -1
CCOC(=O)Cc1csc(NC(=O)Nc2ccc(Cl)cc2)n1 | 19 | -20 | 6% | -4 | -16 | -5
COc1ccc(-c2ccc(C)cc2)cc1[C@H]1[C@H]2C=CC[C@@H](C)[C@@H]2C(=O)N1Cc1ccccc1 | 2 | 1 | 2% | 2 | -11 | -37

High-throughput results (PubChem BioAssay)
